Reference: PubChem BioAssay
Calls of active or inactive are those of the source. Unless noted, no rule for the calls is given here.

Key:
[1] = anti-His antibody binders, primary screen, artefact control for SMM control protein annotation, biochemical, small-molecule microarray, 635 nm fluorescence (AID 1128); details: anti-His Alexa647 antibody binding, higher = more signal;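 also: score merges feature fluorescence with signal-to-noise for each printed compound spot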
[2] = tested on: Human papillomavirus type 1a E7 protein (residues 1-88); test: HPV1a E7 small-molecule binders, primary screen, biochemical, small-molecule microarray, residues 1-88, 635 nm (AID 1129); details: small-molecule microarray binding, fluorescence 635 nm; higher = more signal
[3] = target: Focal adhesion kinase 1 (Homo sapiens) (UniProt Q05397); test: small-molecule microarray binders of FAK, primary screen, biochemical, 635/667 nm fluorescence, BSA, DTT (AID 1130); details: PTK2 binding, 635 nm fluorescence, higher = more signal;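 also: composite of spot emission at 667 nm and signal to noise over triplicate slides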
Sequence of Focal adhesion kinase 1 (Homo sapiens) (Q05397 whole entry, looked up): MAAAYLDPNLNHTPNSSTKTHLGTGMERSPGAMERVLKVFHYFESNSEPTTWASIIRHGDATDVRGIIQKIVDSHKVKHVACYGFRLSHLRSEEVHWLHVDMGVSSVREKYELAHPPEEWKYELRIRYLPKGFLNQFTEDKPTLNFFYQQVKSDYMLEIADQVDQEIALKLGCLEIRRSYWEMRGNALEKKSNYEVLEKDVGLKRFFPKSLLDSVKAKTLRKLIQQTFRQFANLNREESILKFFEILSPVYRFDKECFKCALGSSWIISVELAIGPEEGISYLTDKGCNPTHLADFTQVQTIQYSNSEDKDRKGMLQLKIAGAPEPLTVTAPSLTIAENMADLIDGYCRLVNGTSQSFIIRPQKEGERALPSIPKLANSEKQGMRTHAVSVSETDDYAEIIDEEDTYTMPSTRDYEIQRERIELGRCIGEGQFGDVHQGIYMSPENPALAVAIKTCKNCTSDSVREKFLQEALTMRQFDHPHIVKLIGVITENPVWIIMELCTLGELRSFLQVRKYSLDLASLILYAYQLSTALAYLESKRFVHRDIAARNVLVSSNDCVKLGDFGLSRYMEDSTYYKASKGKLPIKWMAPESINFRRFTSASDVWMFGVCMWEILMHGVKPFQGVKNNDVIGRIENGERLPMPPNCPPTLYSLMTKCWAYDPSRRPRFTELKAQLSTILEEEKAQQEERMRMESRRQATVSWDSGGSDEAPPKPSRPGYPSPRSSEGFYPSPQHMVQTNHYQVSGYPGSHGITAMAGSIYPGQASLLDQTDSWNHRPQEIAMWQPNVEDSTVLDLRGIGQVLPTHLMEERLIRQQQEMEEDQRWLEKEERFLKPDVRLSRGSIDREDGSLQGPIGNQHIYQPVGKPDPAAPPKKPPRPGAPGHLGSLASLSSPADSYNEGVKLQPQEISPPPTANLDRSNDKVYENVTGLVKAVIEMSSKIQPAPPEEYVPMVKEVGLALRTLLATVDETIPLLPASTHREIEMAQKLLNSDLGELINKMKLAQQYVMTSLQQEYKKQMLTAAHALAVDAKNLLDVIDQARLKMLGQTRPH

[4] = tested on: Fibrinogen (Alexa647-labelled); test: fibrinogen binders on compound microarrays, profiling panel, artefact control for SMM control-protein annotation, biochemical, small-molecule microarray, 635/667 nm fluorescence (AID 1131); details: fibrinogen-A647 binding fluorescence, higher = more signal;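 also: z-score merges 667 nm fluorescence with per-spot signal-to-noise over triplicate slides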
[5] = target: Follistatin (Homo sapiens) (UniProt P19883); test: follistatin binders on small-molecule microarrays, primary screen, biochemical, small-molecule microarray, 635/667 nm fluorescence (AID 1132); details: FST binding, 635 nm fluorescence, higher = more signal
Sequence of Follistatin (Homo sapiens) (P19883 whole entry, looked up): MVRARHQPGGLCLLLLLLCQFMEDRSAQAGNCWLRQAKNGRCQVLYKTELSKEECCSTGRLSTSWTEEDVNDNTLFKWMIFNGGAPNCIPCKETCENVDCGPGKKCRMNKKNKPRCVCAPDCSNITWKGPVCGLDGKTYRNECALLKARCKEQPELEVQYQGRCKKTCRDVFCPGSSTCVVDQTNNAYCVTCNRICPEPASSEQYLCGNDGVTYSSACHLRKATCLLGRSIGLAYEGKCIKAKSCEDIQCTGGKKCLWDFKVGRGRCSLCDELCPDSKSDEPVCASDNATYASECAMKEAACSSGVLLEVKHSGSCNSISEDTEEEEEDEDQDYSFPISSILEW

[6] = target: Fibroblast growth factor 2 (Homo sapiens) (UniProt P09038); test: FGF2 binders on small-molecule microarrays, primary screen, biochemical, small-molecule microarray, 635/667 nm fluorescence (AID 1133); details: small-molecule microarray binding, FGF2, fluorescence 635/667; higher = more signal
Sequence of Fibroblast growth factor 2 (Homo sapiens) (P09038 whole entry, looked up): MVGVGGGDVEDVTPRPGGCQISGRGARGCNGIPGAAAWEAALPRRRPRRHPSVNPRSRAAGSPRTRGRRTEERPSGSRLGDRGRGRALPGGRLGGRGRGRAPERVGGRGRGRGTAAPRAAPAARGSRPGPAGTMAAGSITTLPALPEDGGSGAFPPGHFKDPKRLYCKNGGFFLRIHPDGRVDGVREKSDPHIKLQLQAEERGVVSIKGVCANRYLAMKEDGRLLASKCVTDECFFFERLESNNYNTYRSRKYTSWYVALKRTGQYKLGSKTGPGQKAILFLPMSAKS

[7] = mitochondrial membrane potential change in A549 cells, profiling panel, cell-based, JC-1 fluorescence, basal, 24 h, 100 nL (AID 1138); details: higher = more signal;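 also: A549 lung adenocarcinoma cells under basal conditions with no added stimulus; test concentration not given here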
Lefty1 = Lefty1 binders on small-molecule microarrays, primary screen, biochemical, small-molecule microarray, 635/667 nm fluorescence (AID 1139); details: small-molecule microarray binding, fluorescence 635/667; higher = more signal
[8] = tested on: wheat germ agglutinin (Triticum aestivum), Alexa647-labelled; test: wheat germ agglutinin binders on compound microarrays, profiling panel, artefact control for SMM control-protein annotation, biochemical, small-molecule microarray, 635/667 nm fluorescence (AID 1140); details: WGA-A647 binding, 635 nm fluorescence, higher = more signal;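 also: score merges 667 nm feature emission with signal to noise over triplicate slides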
[9] = target: Luciferin 4-monooxygenase (Photinus pyralis) (UniProt P08659); test: firefly luciferase enzyme inhibitors, primary screen, biochemical, luminescence, purified enzyme, 2006 set (AID 1141); details: SteadyGlo luminescence, 30 min, higher = more signal, called active from +8 up or from −8 down;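 also: cell-free assay with purified firefly luciferase at 100 ng per well in PBS; test concentration not given here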
Sequence of Luciferin 4-monooxygenase (Photinus pyralis) (P08659 whole entry, looked up): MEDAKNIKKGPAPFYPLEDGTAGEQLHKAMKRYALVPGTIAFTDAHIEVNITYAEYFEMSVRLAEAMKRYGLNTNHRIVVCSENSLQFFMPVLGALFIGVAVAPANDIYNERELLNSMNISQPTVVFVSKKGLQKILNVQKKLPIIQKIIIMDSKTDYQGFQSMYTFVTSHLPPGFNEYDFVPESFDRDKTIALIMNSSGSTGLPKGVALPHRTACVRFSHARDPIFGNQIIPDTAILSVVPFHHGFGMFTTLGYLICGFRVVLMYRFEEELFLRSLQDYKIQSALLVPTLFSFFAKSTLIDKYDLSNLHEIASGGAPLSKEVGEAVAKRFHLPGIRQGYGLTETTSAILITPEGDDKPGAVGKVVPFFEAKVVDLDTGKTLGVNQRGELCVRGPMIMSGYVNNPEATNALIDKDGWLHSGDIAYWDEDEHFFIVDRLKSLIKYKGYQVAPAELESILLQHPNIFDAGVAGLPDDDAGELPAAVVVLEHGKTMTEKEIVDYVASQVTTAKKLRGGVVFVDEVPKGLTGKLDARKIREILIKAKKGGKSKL

[10] = tested on: Wnt5a (protein binding on small-molecule microarray); test: Wnt5a binders on small-molecule microarray, primary screen, biophysical, 635/667 nm fluorescence (AID 1142); details: 635 nm fluorescence, higher = more signal;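 also: fluorescence read at 667 nm with signal to noise per printed feature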
[11] = cell viability in Huh7 cells, primary screen, cytotoxicity control for HCV replication inhibitor project, CellTiter-Glo luminescence, basal, 48 h (AID 1143); details: Huh7 HCV replicon, higher = more signal, called active from +8 up or from −8 down;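 also: Huh7 hepatoma cells carrying a hepatitis C replication reporter with no stimulus; test concentration not given here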
[12] = P. aeruginosa biofilm formation inhibitors, primary screen, PAO1 strain, BacTiter-Glo luminescence, LB-PBS (AID 1144); details: 12 h, higher = more signal
[13] = CREB reporter modulators without forskolin, primary screen, cell-based, PC12, CRE-LacZ reporter, unstimulated (AID 1145); details: no forskolin, luminescence, 4.5 h, higher = more signal, called active from +8 up or from −8 down
[14] = CREB reporter modulators under forskolin, primary screen, cell-based, PC12, CRE-LacZ reporter, forskolin-stimulated (AID 1146); details: luminescence, 4.5 h, higher = more signal, called active from +8 up or from −8 down;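 also: PC12 cells with 6xCRE LacZ reporter stimulated by forskolin 10 µM; beta-galactosidase reporter signal reflecting CREB driven transcription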
[15] = target: Streptavidin (Streptomyces avidinii) (UniProt P22629); test: streptavidin binders on small-molecule microarray, primary screen, artefact control for SMM compound annotation, biophysical, 635/667 nm fluorescence (AID 1147); details: streptavidin binding, higher = more signal;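 also: signal reflects streptavidin binding to arrayed compounds as a control protein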
Sequence of Streptavidin (Streptomyces avidinii) (P22629 whole entry, looked up): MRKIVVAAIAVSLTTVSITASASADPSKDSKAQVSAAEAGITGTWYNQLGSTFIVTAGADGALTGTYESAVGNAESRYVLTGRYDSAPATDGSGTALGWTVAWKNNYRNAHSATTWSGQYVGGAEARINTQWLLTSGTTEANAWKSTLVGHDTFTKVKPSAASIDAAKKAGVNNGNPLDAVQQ

[16] = small-molecule binders of probe aInhba, primary screen, biochemical, small-molecule microarray, 635/667 nm fluorescence (AID 1148); details: higher = more signal;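 also: score merges 667nm spot fluorescence with signal-to-noise for antibody binding to printed compounds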
Torsin-1A (Homo sapiens) [17] = target: Torsin-1A (Homo sapiens) (UniProt O14656); test: torsin A binders from cell lysate, primary screen, small-molecule microarray, wild-type, 635/667 nm (AID 1149); details: COS7 hTOR1A-WT lysate, 635 nm fluorescence, higher = more signal
Sequence of Torsin-1A (Homo sapiens) (O14656 whole entry, looked up): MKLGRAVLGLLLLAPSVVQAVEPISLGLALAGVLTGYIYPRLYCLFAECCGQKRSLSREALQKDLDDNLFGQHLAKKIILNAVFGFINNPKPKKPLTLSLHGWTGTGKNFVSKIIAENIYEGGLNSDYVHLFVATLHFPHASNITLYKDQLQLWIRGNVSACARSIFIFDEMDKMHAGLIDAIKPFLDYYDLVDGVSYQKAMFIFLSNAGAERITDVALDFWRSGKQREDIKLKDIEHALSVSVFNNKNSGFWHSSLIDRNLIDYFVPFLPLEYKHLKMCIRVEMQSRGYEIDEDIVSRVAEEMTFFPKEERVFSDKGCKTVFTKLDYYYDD

Torsin-1A (Homo sapiens) [18] = target: Torsin-1A (Homo sapiens) (UniProt O14656); test: small-molecule binders of mutant TOR1A in lysate, primary screen, cell lysate, small-molecule microarray, COS7 lysate, 635/667 nm fluorescence (AID 1150); details: COS7 hTOR1A mutant lysate, 635 nm fluorescence, higher = more signal;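 also: score pools 667 nm emission and signal to noise measuring lysate protein binding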
[19] = tested on: Sonic hedgehog protein (Shh); test: small-molecule binders of Shh protein, primary screen, biochemical, small-molecule microarray, 635/667 nm fluorescence (AID 1151); details: small-molecule microarray binding, 635 nm fluorescence; higher = more signal;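 also: Shh protein binding to compounds spotted on small-molecule microarray slides; score combines spot fluorescence intensity with signal-to-noise across triplicate slides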

Compound | composite z-score [1] | composite z-score [2] | composite z-score [3] | composite z-score [4] | composite z-score [5] | composite z-score [6] | z-score [7] | composite z-score (Lefty1) | composite z-score [8] | z-score [9] | composite z-score [10] | z-score [11] | z-score [12] | z-score [13] | z-score [14] | composite z-score [15] | composite z-score [16] | composite z-score (Torsin-1A (Homo sapiens) [17]) | composite z-score (Torsin-1A (Homo sapiens) [18]) | composite z-score [19]
C=C(CCCC)/C(=C/C[C@H](OC(=O)c1ccncc1)c1ccc(CO)o1)c1cc(C(=O)OC)ccc1OC | 0.872 | 1.19 | -0.0174 | 0.826 | 0.899 | 1.08 | -0.648 | 1.28 | 1.04 | -1.19 (inactive) | 0.0136 | -0.441 (inactive) | -0.525 (inactive) | 0.201 (inactive) | 2.68 (inactive) | 0.551 | 0.221 | 0.428 | 0.646 | 1.63
C[C@@]1([C@@H](NC(=O)c2cccs2)c2ccc(-c3ccccc3)cc2)C[C@H]1C1CCCCC1 | -1.16 | -0.678 | 0.429 | -1.76 | -0.27 | -1.48 | -0.255 | -0.507 | -1.45 | 1.44 (inactive) | -0.465 | -4.41 (inactive) | 0.141 (inactive) | 0.201 (inactive) | -0.169 (inactive) | -0.649 | -0.157 | -1.24 | -0.787 | -1.46
O=C1C2C=CC(C(O)c3ccccn3)N(Nc3ccccc3)C2C(=O)N1c1ccccc1 (stereo not given) | 0.0213 | 0.0731 | 0.478 | 0.339 | 0.0784 | -0.424 | 0.327 | 0.144 | 1.14 | -1.08 (inactive) | -0.234 | 0.915 (inactive) | -0.574 (inactive) | 1.02 (inactive) | 0.497 (inactive) | -0.065 | 0.0013 | -0.265 | -0.382 | -0.367
COC(=O)C(CC#Cc1ccc2c(c1)[C@]1(C(=O)N2)[C@H](c2ccc(O)cc2)N2[C@H](c3ccccc3)[C@H](c3ccccc3)OC(=O)[C@H]2[C@@H]1C(=O)O)C(=O)OC | 0.124 | 0.56 | 0.318 | 0.298 | 0.879 | -0.12 | -0.233 | 0.369 | -0.22 | -0.462 (inactive) | -0.198 | -0.627 (inactive) | -0.191 (inactive) | 0.389 (inactive) | 0.416 (inactive) | -0.0974 | -0.212 | -0.295 | 0.168 | 0.262
COC(=O)[C@@]1(Cc2ccccc2)[C@H]2c3cc(C(=O)N4CCCC4)n(CCO)c3C[C@H]2CN1C(=O)c1ccccc1 | 0.931 | 0.992 | 0.747 | 0.488 | 0.961 | 0.0586 | 0.841 | -0.493 | 1.12 | 0.891 (inactive) | 1.42 | -1.08 (inactive) | 0.0984 (inactive) | -0.189 (inactive) | 0.0581 (inactive) | 1.97 | 1.4 | 3.21 | 3.41 | -1.01
Cc1cc(C)c(C(O)C2C=CC3C(=O)N(c4ccccc4)C(=O)C3N2Nc2ccc([N+](=O)[O-])cc2)c(C)c1 (stereo not given) | 0.945 | 1.22 | 0.434 | 1.02 | 1.08 | 0.504 | -0.712 | 0.648 | 0.71 | 1.12 (inactive) | 0.243 | -1.1 (inactive) | -2.08 (inactive) | -0.0696 (inactive) | 0.691 (inactive) | 1.72 | 0.548 | 0.567 | 1.2 | 0.697
CO[C@H]1O[C@H](CO)[C@@H](OC(=O)Nc2ccc(C(F)(F)F)cc2)[C@H](OC(=O)Nc2ccccc2)[C@H]1OC(=O)Nc1ccccc1 | 2.65 | 1.25 | 1.15 | 0.737 | 1.29 | 0.805 | -1.89 | 0.88 | 1.33 | -0.579 (inactive) | 0.71 | -5.9 (inactive) | -0.109 (inactive) | 3.11 (inactive) | -1.51 (inactive) | 1.22 | 0.3 | 0.386 | 0.183 | 1.2
COc1ccc([Si](C)(C)[C@H]2[C@H](CCn3cc(CCO)nn3)O[C@@]3(C(=O)N(Cc4cccc(N5C(=O)c6cccc7cccc5c67)c4)c4ccccc43)[C@@H]2C)cc1 | 0.246 | 1.05 | 0.124 | 0.497 | 0.958 | 0.691 | -0.338 | 1.21 | 0.878 | -1.54 (inactive) | 0.16 | -7.3 (inactive) | -1.11 (inactive) | 11 (active) | -1.3 (inactive) | 0.99 | -0.018 | 1.33 | 1.22 | 1.37
CC(C)NC(=O)[C@@]1(Cc2ccccc2I)c2ccccc2C(=O)N(Cc2ccccc2C(F)(F)F)[C@H]1c1ccc(CO)cc1 | 0.992 | 0.906 | 0.601 | 0.75 | 0.464 | 0.125 | 1.29 | 0.266 | 1.15 | -0.793 (inactive) | 0.0851 | -1.7 (inactive) | 0.358 (inactive) | 0.856 (inactive) | -0.151 (inactive) | -0.503 | 0.225 | -0.158 | 0.644 | 0.66
CCCN1C(=O)[C@@]2(Cc3ccccc3)N=C(c3ccc(OCCCO)cc3)O[C@H]2c2ccccc21 | 0.856 | 1.08 | 0.86 | 0.753 | 1.42 | 1.73 | 0.686 | 0.757 | 0.445 | -4.05 (inactive) | 0.421 | -5.03 (inactive) | -0.657 (inactive) | 1.61 (inactive) | -0.979 (inactive) | -0.0407 | 0.215 | 1.06 | 0.884 | 1.72
